# Experimental data taken from PubChem BioAssay AID743198 (NMMLSC, 2013).
# Active and inactive are the calls of the source.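 The calls were made as follows: active = at least 15% MAC1-positive differentiation at the top dose and half-maximal dose below 10 µM; inactive = the rest.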
# Test: MAC1 induction in normal CD34+ cells, SAR follow-up, cell-based, MAC1 flow cytometry, set 1 (AID 743198)
# Settings: human CD34+ cells, 4 days; at 10 µM (top of the series)
SMILES,"MAC1+ differentiation, normalised [%]",outcome
O=C(O)c1cccnc1Nc1ccc(Cl)cc1,85,–
O=C(CCNC(=O)c1ccc(C(F)(F)F)cc1)N[C@@H]1CCCc2ccccc21,96,–
O=C(CCNC(=O)c1ccc(Cl)cc1)N[C@H]1CCCc2ccccc21,–,inactive
O=C(CNC(=O)c1ccc(OC(F)(F)F)cc1)N[C@@H]1CCCc2ccccc21,–,inactive
O=C(CCNC(=O)c1ccc(OC(F)(F)F)cc1)N[C@@H]1CCCc2ccccc21,96.3,–
O=C(CCNC(=O)c1ccc2c(c1)OC(F)(F)O2)N[C@@H]1CCCc2ccccc21,90,–
O=C(CCNC(=O)c1ccc(Cl)cc1)N[C@@H]1CCCc2ccccc21,95.7,–
O=C(CCNC(=O)c1ccc(Cl)c(Cl)c1)N[C@@H]1CCCc2ccccc21,96.1,–
O=C(CCCNC(=O)c1ccc(OC(F)(F)F)cc1)N[C@@H]1CCCc2ccccc21,–,inactive
O=C(CCNC(=O)c1ccc(Cl)cc1)NC1CCCc2ccccc21 (stereo not given),86.2,–
